According to the supplement of paper PMC6555819:

Key:
Assay in all cases: PBM binding z-score (relative to random genomic background probes); higher = stronger binding; sequences stand for … in GC…GCGATTGACAGCGTAGAATGAAGG
[1] = tested on: PPARg:RXRa DBDmut IVT, anti-RXR (DBD mutation: RXRa K156A/R161A, NR concentration 270 nM, RXRa partner concentration 90 nM)
Method in brief: (§1)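 Scanned fluorescence from custom Agilent 4×180K protein-binding microarrays was regression-normalized. Binding z-scores use random background probes as reference. Ligand-free nuclear receptor dimers were incubated on the arrays for 1 h and detected with antibodies against each partner (one per run).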

[2] = tested on: PPARg:RXRa IVT, anti-PPARg (NR concentration 270 nM, RXRa partner concentration 90 nM)
Method in brief: as §1

[3] = tested on: PPARg DBDmut:RXRa IVT, anti-PPARg (DBD mutation: PPARg1 K132A/R137A, NR concentration 270 nM, RXRa partner concentration 90 nM)
Method in brief: as §1

[4] = tested on: PPARg DBDmut IVT, anti-PPARg (DBD mutation: PPARg1 K132A/R137A, NR concentration 270 nM)
Method in brief: as §1

[5] = tested on: PPARg homodimer (NR concentration 180 nM)
Method in brief: as §1

[6] = tested on: PXR:RXRa (NR concentration 270 nM, RXRa partner concentration 90 nM)
Method in brief: as §1

[7] = tested on: PXR homodimer (NR concentration 270 nM)
Method in brief: as §1

[8] = tested on: RARa:RXR (NR concentration 270 nM, RXRa partner concentration 90 nM)
Method in brief: as §1

[9] = tested on: RARa homodimer (NR concentration 270 nM)
Method in brief: as §1

[10] = tested on: RARb:RXRa (NR concentration 270 nM, RXRa partner concentration 90 nM)
Method in brief: as §1

| Sequence | PBM binding z-score [1] | PBM binding z-score [2] | PBM binding z-score [3] | PBM binding z-score [4] | PBM binding z-score [5] | PBM binding z-score [6] | PBM binding z-score [7] | PBM binding z-score [8] | PBM binding z-score [9] | PBM binding z-score [10] |
| --- | --- | --- | --- | --- | --- | --- | --- | --- | --- | --- |
| CATAGAGGGTCAGCTAGGCCAGAGTAGGGACGGC | 1.42 | 2.21 | 0.395 | 0.25 | 1.26 | 1.2 | -0.122 | 1.9 | -0.0533 | 3.82 |
| CCGACTGGGGCAAGGTTACCATTACGCACAGCCA | 2.66 | 3.49 | -0.296 | -0.507 | 0.706 | 0.214 | -0.376 | 0.792 | 0.0733 | 1.56 |
| CGTACTGGGCCAAGGTCATTGATCAGTCAAAGCA | 4.15 | 4.66 | -0.787 | -0.351 | 1.31 | 3.51 | 1.34 | 3.71 | -0.0917 | 3.35 |
| GCAGACAGGAGAAACGCAGGTAACTCAGGGTGGC | -0.542 | -0.859 | -0.9 | -0.99 | -0.201 | -0.694 | -0.412 | -0.368 | -1.26 | -0.624 |
| CTACCAAGGTGATCAAGGTCGTTGATTACTATTC | 1.11 | 1.31 | 0.364 | -0.201 | 0.492 | 2.22 | 1.77 | 1.33 | 0.0994 | 1.32 |
| CCGATTAGGTTATGGGGCATTCAGGCAACGGTGA | 2.29 | 2.29 | -0.258 | -1.33 | 1.18 | 0.0495 | -0.245 | 0.615 | 0.0747 | 1.37 |
| GTACCAAGGTGAATAGGTCGTTGGTGAGTAGGCG | 1.63 | 2.76 | -0.162 | -0.965 | 0.877 | 0.626 | -0.0296 | 1.9 | -0.0597 | 2.1 |
| AGTCAAAGTTCAGGACCAGGTAACGTAAAGCACG | -0.279 | 1.91 | 0.221 | 0.246 | 1.9 | 2.47 | 1.19 | 2.67 | 0.885 | 4.37 |
| TCATATAGGTAAACACGTGAAAGTCCGTAAGTTA | 4.07 | 2.96 | 0.9 | 1.04 | 0.24 | 0.722 | 0.241 | 0.769 | 1.1 | 0.364 |
| ACTAGTTGGTTAGCTGAGGTCACACACAATTCGG | 0.671 | 2.34 | 0.586 | 0.524 | 3.15 | 5.03 | 2.31 | 4.59 | 1.66 | 3.06 |
| ATATGTAGGTTATCGGGTGATTCAGTTTGCGCAT | 7.59 | 7.22 | 2.9 | 2.24 | 1.51 | 1.07 | 1.12 | 0.995 | 1.96 | 1.15 |
| CCGACTGGGGCAAGGTTACTATAACGCACAGCCA | 2.98 | 3.39 | 0.184 | -0.443 | 0.157 | 0.274 | -0.27 | 0.867 | -0.248 | 1.38 |
